# Hits are enriched below; roughly 19% of the tested compounds scored in any of these assays.
# Pf growth 96h: Primary qHTS for delayed death inhibitors of the malarial parasite plastid, 96 hour incubation; P. falciparum luciferase reporter growth, 96 h; Potency, µM (highest dose often 28.7 µM), inactives show at the top dose activity change, negative = inhibition, actives largely listed as inhibitors; AID 504834, 2011; hit rate 6.9% among 320,000; further: potency means the concentration at half of the fitted maximal effect; on the % scale 0 is the no-effect control and ±100 the full control effect
#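 Erythrocytes infected with luciferase-expressing P. falciparum were dispensed at 2% hematocrit and 0.05% parasitemia (final), then incubated with compounds 96 hours at 37 C in 5% CO2. Luminescence after detection reagent addition reported growth.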
# CHX counter: Cycloheximide Counterscreen for Small Molecule Inhibitors of Shiga Toxin. cell reporter, cycloheximide protein synthesis inhibition counterscreen. max response, %. hit rate 12% among 300,000; in the data active means max response mostly above about 13%, no sharp cut-off; inactive means mostly below about 14%; further: read at 38.3 µM for the half of the compounds with a filed dose; 0% is about no effect
# Pf growth 48h: Primary qHTS for delayed death inhibitors of the malarial parasite plastid, 48 hour incubation; P. falciparum luciferase growth in erythrocytes, 48 h; Potency, µM (highest dose often 28.7 µM), inactives show top-dose activity change, negative = inhibition, hits mostly inhibitors; hit rate 5.9% among 310,000; AID 504832, 2011; further: potency means the concentration at half of the fitted maximal effect; on the % scale 0 is the no-effect control and ±100 the full control effect
#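 Read-out is firefly luciferase luminescence from an integrated reporter in P. falciparum, so falling signal marks reduced parasite growth. Infected erythrocytes were at 2% hematocrit and 0.1% parasitemia (final) in Albumax-supplemented RPMI 1640.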
# SARS PLpro yeast: qHTS of Yeast-based Assay for SARS-CoV PLP | S. cerevisiae expressing SARS-CoV PLpro, growth rescue | Potency, µM (series often up to 32.9 µM), inactives show at the highest dose activity, positive = growth rescue, usual class: activators | hit rate 0.19% among 330,000; calls by dose curve; further: potency means the concentration at half of the fitted maximal effect; 0% is about no effect; nearly all actives have a fitted effect of over 55% in size
# Shiga toxin inh: A qHTS for Small Molecule Inhibitors of Shiga Toxin. hit rate 9.2% among 290,000. Vero cells, Shiga toxin protein synthesis inhibition reporter. inhibition, % at 38.7 µM; in the data active means inhibition mostly above about 28%, no sharp cut-off; inactive means mostly below about 43%; further: 0% is about no effect
# AMA1 RON2 block: qHTS for Inhibitors of AMA1-RON; Towards Development of Antimalarial Drug Lead: Primary Screen | hit rate 0.2% among 360,000 | AlphaScreen AMA1-biotinylated RON2 peptide binding | AID 720542, 2013 | Potency, µM (series often up to 58.2 µM), for the others: at the top dose activity change, negative = inhibition, hits mostly inhibitors | Plasmodium falciparum AMA1 (3D7) - RON2 peptide interaction;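 further: potency means the concentration at half of the fitted maximal effect; 0% = vehicle wells and -100% = peptide control; nearly all actives have a fitted effect of over 45% in size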
#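 AMA1 (3D7) with his tag at 25 nM final met compounds first, then biotinylated RON2 peptide at 25 nM; detection used donor plus acceptor beads, 10 µg/mL apiece, read by AlphaScreen after 30 min at room temperature.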
# * marks the source's active call; other numbers are inactive results; ? = inconclusive; . = not tested or not shown; [ ] = another dose, or the depositor's remark. Unless noted, the call rests on the fitted dose curve; in most records, active means well fitted curve in the direction sought with a large enough effect; inconclusive means small, poorly fitted or top-dose-only effect, or another doubt; inactive means no such curve, though single readings can be large; an effect the other way counts as inactive or inconclusive.
SMILES,Pf growth 96h,CHX counter,Pf growth 48h,SARS PLpro yeast,Shiga toxin inh,AMA1 RON2 block
Cc1ccccc1-n1nnnc1SCC(=O)c1c(N)n(C2CC2)c(=O)[nH]c1=O,?,.,6%,-2%,.,-9%
COc1cc(NC(=O)CN2C(=O)NC(C)(c3ccccc3)C2=O)c(C)cc1[N+](=O)[O-] (stereo unspecified),12µM*,-5,?,29%,-11,0%
CCOC(=O)c1ccc(NC(=S)NN2CCOCC2)cc1,?,32*,77%,3%,39*,46%
O=C(CC1Nc2ccccc2NC1=O)c1ccccc1 (stereo unspecified),?,31*,.,0%,46,.
COc1ccc(CCNc2nc(=S)[nH]c3cc(OC)c(OC)cc23)cc1OC,?,-3,?,2%,-17,101%
Clc1ccc(CSc2snnc2-c2ccccc2)cc1,?,23*,13µM*,-5%,27,35%
N/C(=N\OC(=O)Cc1ccccc1)c1ccc([N+](=O)[O-])cc1,46%,30*,13%,-2%,42*,-19%
OCC(O)CNC(=S)NC1CCCCC1 (stereo unspecified),34%,-3,5%,0%,-15,1%
COc1cc(NC(=O)CN2CCN(S(=O)(=O)c3ccc(C(C)C)cc3)CC2)cc(OC)c1,31%,4,?,-2%,-20,-16%
O=C(NCC(=O)N1CCC(Cc2ccccc2)CC1)c1ccc(Cl)cc1,13µM*,1,0%,-5%,7,8%
COC(=O)C1=C(c2cccc(OCc3ccccc3)c2)C[C@@H]2CC[C@H]1N2C(=O)NCc1cc(C)oc1C(F)(F)F,?,.,4.7µM*,0%,.,-10%
O=C(Nc1ccc(Cl)cn1)Nc1ccccc1Cl,2%,6,22%,-2%,9,-22%
O=C1NC[C@@H](Cc2cccc3ccccc23)N(CCc2cc(C(F)(F)F)cc(C(F)(F)F)c2)C1=O,16%,-6,6%,-1%,-7,1%
COc1ccc(NC(=O)C23CCC(C)(C(=O)C2)C3(C)C)cc1 (stereo unspecified),11%,7,34%,2%,-1,1%
COc1ccc(/C=N/NC(=O)c2ccncc2)cc1OC,9%,1,9%,-1%,-10,5%
COc1ccc(C(=O)N/C(=C\c2cn(C)c3ccccc23)C(=O)OCC(C)C)cc1,45%,14,?,-5%,12,10%
Cc1cc(C(=O)Nc2ccc3ccccc3c2)oc1C,-23%,30*,117%,-52%,127*,-20%
NS(=O)(=O)c1ccc(CNC(=O)c2sccc2-c2ccccc2)cc1,12%,-2,-9%,5%,-11,17%
CCOc1ccc(/C=N/NC(=O)c2ccccc2O)cc1CN1CC2CC(C1)c1cccc(=O)n1C2 (stereo unspecified),13µM*,.,?,-2%,.,38%
O=C(COC(=O)Cn1cnc2ccccc21)Nc1cc2c(cc1Cl)C(=O)c1ccccc1C2=O,29%,37*,30%,-1%,50*,-5%
COc1ccc(-c2noc(CN(C)C3CCOCC3)n2)cc1,?,13,-6%,0%,30,5%
O=C(CCCn1c(SCC(=O)Nc2ccccc2Cl)nc2ccccc2c1=O)NCC1CCCO1 (stereo unspecified),-3%,-1,?,3%,-4,2%
CSCC[C@H](NC(=O)[C@H](CC(C)C)NC(=O)[C@H](Cc1c[nH]c2ccccc12)NC(=O)[C@H](CCC(N)=O)NC(=O)[C@@H](NC(=O)[C@H](Cc1ccccc1)NC(=O)[C@H](CC(=O)O)NC(=O)[C@H](CCC(N)=O)NC(=O)[C@H](C)NC(=O)[C@H](CCCNC(=N)N)NC(=O)[C@H](CCCNC(=N)N)NC(=O)[C@H](CO)NC(=O)[C@H](CC(=O)O)NC(=O)[C@H](CC(C)C)NC(=O)[C@H](Cc1ccc(O)cc1)NC(=O)[C@H](CCCCN)NC(=O)[C@H](CO)NC(=O)[C@H](Cc1ccc(O)cc1)NC(=O)[C@H](CC(=O)O)NC(=O)[C@H](CO)NC(=O)[C@@H](NC(=O)[C@H](Cc1ccccc1)NC(=O)[C@@H](NC(=O)CNC(=O)[C@H](CCC(N)=O)NC(=O)[C@H](CO)NC(=O)[C@@H](N)Cc1cnc[nH]1)[C@@H](C)O)[C@@H](C)O)C(C)C)C(=O)N[C@@H](CC(N)=O)C(=O)N[C@H](C(=O)O)[C@@H](C)O,.,18,.,.,-8,.
COC(=O)C1=C(c2cccc(OCc3ccccc3)c2)C[C@@H]2CC[C@H]1N2C(=O)NCCc1ccc(F)cc1,?,.,7.4µM*,-3%,.,-2%
CCCC(=O)Nc1ccc(-c2nc3cc(C)c(C)cc3o2)c(O)c1,13%,32*,55%,3%,52,29%
SMILES,Pf growth 96h,CHX counter,Pf growth 48h,SARS PLpro yeast,Shiga toxin inh,AMA1 RON2 block
C=CCn1c(N)c(C(=O)OC(C)CC)c2nc3ccccc3nc21 (stereo unspecified),.,1,10µM*,-6%,-20,29%
Cn1c(SCC(=O)Nc2nccs2)nnc1-c1ccncc1,15%,-1,15%,4%,-2,9%
COc1ccc(S(=O)(=O)N2CCc3ccccc32)cc1C(=O)Nc1cccnc1,2.9µM*,-3,?,0%,-2,24%
Cc1ccc(C)c2sc(NC(=O)c3ccc(N4C(=O)CCC4=O)cc3)nc12,43%,-2,49%,-6%,-11,-3%
Cc1cc(Sc2nc(N(C)C)nc(N(C)C)n2)nc(Cl)n1,27%,-1,21%,0%,8,4%
Cc1ccc(OP(=O)(Nc2cccc(C)c2)Oc2ccc(C)cc2)cc1,0%,-1,?,-5%,23,-9%
Cc1csc2ncc(C(=O)Nc3ccc4c(c3)OCCO4)c(=O)n12,10%,59*,0%,-9%,117*,25%
CCOc1ccccc1N(C)C(=O)CCS(=O)(=O)c1ccc2c(c1)NC(=O)CO2,0%,11,-7%,0%,-14,6%
Cc1ccoc1C(=O)Nc1ccc2ccccc2c1,-13%,41*,159%,-18%,63,0%
CCNC(=O)NC(=O)C(C)OC(=O)c1c(C)nn(Cc2ccccc2)c1Cl (stereo unspecified),?,-2,13µM*,4%,-4,9%
Cc1nn(-c2cccc(C(F)(F)F)c2)c(=O)c2ccccc12,2%,16*,23%,1%,.,5%
O=C(O)/C=C/C(=O)Nc1ccc(OC(F)F)cc1,9%,-3,0%,-2%,-12,-2%
NC(=O)C1CCN(c2ccnc3cc(Cl)ccc23)CC1,12µM*,1,?,0%,3,-3%
COc1ccc2nc(NC(=O)C3CCN(S(=O)(=O)c4cccs4)CC3)sc2c1,.,-1,13µM*,-3%,14,-8%
CCC(C(=O)NCCc1ccc(OC)cc1OC)n1nc(C)n2c(cc3occc32)c1=O (stereo unspecified),3%,1,-27%,1%,-4,0%
COc1ccc(C=O)cc1O,-8%,-7,9%,-2%,0,-7%
Cc1ccc(-c2nnc(Nc3ccccc3)o2)cc1,?,24*,-90%,-6%,42,-1%
O=C(NCCC1CC1(Cl)Cl)Nc1ccccc1 (stereo unspecified),61%,19,-2%,-1%,53*,-13%
O=C(Nc1ccc(Cl)c(Cl)c1)Nc1ccc([N+](=O)[O-])cn1,?,10,9.3µM*,1%,10,-4%
CCOC(=O)C[C@@H]1OC[C@H](Cc2ccccc2)N1S(=O)(=O)c1ccc(C)cc1,.,.,.,.,.,6%
C=C(C1=CCN(S(=O)(=O)C(C)(C)C)[C@@H]1CCO)c1ccccc1,.,.,.,.,.,6%
